Screens as filed in PubChem BioAssay.
Cav3 T inh = human Cav3.2 channel inhibition, primary screen; O95180; Cav3.2-expressing cells, Fluo-4 calcium fluorescence FDSS; active compounds read low; B-score at 10 µM; 100,000 compounds, 4% hits; AID 449739;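 active = single-dose well whose peak fluorescence ratio is a statistical outlier from its plate by either plate-standardised score or position-corrected B-score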
CYP2C9 activ = CYP2C9 (human) activation. 96,000 compounds, 1.4% hits. AID 1024. activation factor at 5 µM. recombinant CYP2C9, luciferin-H conversion, luminescence; active compounds read high; factor 1 = untreated enzyme, 0 = blocked;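 active = activation factor of 2 or more for CYP2C9 at a 5 µM dose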;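 note: 0 = sulfaphenazole-blocked wells and 1 = vehicle-only wells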
CYP2C19 act = cytochrome P450 2C19 (human) activation; recombinant CYP2C19, luciferin-H EGE luminescence; active compounds read high; 0 = fully inhibited enzyme, 1 = untreated enzyme; activation factor at 5 µM; P33261; 96,000 tested, under 10 active;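 active = activation factor of at least 2 at 5 µM in the primary screen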;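 note: 0 = wells with 2.5 mM tranylcypromine and 1 = vehicle-only wells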
Target sequence (P33261 whole entry, looked up): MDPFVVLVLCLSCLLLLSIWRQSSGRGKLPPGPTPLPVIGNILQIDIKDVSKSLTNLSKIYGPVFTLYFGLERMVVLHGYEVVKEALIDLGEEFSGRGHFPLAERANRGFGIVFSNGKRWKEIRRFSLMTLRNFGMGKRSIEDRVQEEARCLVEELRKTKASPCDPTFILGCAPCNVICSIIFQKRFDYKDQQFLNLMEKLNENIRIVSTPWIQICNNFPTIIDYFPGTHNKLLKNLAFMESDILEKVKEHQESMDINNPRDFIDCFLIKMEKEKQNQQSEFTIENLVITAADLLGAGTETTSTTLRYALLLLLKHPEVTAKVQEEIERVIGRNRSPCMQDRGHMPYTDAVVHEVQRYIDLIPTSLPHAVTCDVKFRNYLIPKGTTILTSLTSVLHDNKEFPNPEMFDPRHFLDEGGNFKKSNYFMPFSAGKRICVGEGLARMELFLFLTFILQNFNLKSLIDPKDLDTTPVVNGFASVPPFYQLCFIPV
CYP2C9 inh = blocks human cytochrome P450 2C9. CYP2C9 Supersomes, luciferin-H conversion, luminescence. inhibition, % at 5 µM. 96,000 compounds, 20% hits. AID 777;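 active = blocking of liver enzyme CYP2C9 beyond about 50% at 5 µM, limit read from the data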
CYP2C19 inh = inhibitors of human CYP2C19; P33261; CYP2C19 Supersomes, luciferin-H EGE luminescence, 30 min; 96,000 compounds, 21% hits; inhibition, % at 5 µM;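 active = CYP2C19 inhibition above a set limit at 5 µM in the primary screen, cut at about 50% in these data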;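 note: plate controls were negative control wells for no effect and 2.5 mM tranylcypromine positive control for full effect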
Active calls of the source: *; nt = not tested or not shown. The list is not random: actives were taken first. Their share in the collection is about 27%.

SMILES | Cav3 T inh | CYP2C9 activ | CYP2C19 act | CYP2C9 inh | CYP2C19 inh
Cc1cc(C)n(/N=C\c2c(O)ccc3ccccc23)c(=O)c1C(N)=O | 0.0177 | 0.8 | 1.1 | 24.7 | -8.5
CC(=O)C1=C(C)Nc2ncnn2C1c1ccccc1OCc1ccccc1 (stereo unspecified) | 0.828 | 0.8 | 0.5 | 23.6 | 53.9*
CCN(CC)C(=O)c1cc(-c2ccc(Br)cc2)on1 | -1.04 | 1 | 1 | 3.7 | 4.0
Cc1ccccc1NS(=O)(=O)c1cc(C(=O)NCCSC2CCCCC2)ccc1C | -4.45* | 0.4 | 0.6 | 63.1* | 41.6
CCCn1c(NCc2c[nH]c3ccccc23)nc2ccccc21 | -5.94* | 0.7 | 0.3 | 32.5 | 71.1*
O=C(NCc1ccc2c(c1)OCO2)C1COc2ccccc2O1 (stereo unspecified) | -1.58 | nt | nt | nt | nt
CCC(C)NS(=O)(=O)c1ccc(OCC(=O)N2CCCC2)cc1 (stereo unspecified) | -0.123 | nt | nt | nt | nt
O=C(CSc1nnc(Cc2ccccc2)o1)NC1CCCCC1 | 0.593 | 0.9 | 0.5 | 12.3 | 52.3*
COC(=O)CCC(=O)OC1(C)C(=O)C=C2C=C(C3CC3)OC=C2C1=O (stereo unspecified) | -0.296 | nt | nt | nt | nt
Nc1ccc(Sc2cnn(-c3ccccc3)c(=O)c2Cl)cc1 | -0.703 | 0.1 | 0 | 91.3* | 99.4*
COc1ccc(Cc2c(O)nc(SC)n(C(C)=O)c2=O)cc1 | -0.347 | 0.5 | 0.5 | 45.4 | 52.8*
Cc1ccc(NC(=S)NC(NC(=O)c2ccco2)C(Cl)(Cl)Cl)cc1 (stereo unspecified) | -0.852 | 0.1 | 0.8 | 92.4* | 18.4
CCC(C(=O)NC1CCCC1)N(Cc1ccc2c(c1)OCO2)C(=O)c1snc(C(N)=O)c1N (stereo unspecified) | 0.66 | 0.6 | 0.1 | 44.5 | 92.5*
Cc1nc(COC(=O)c2c(C)nn(-c3ccccc3)c2C)cs1 | -0.987 | 0.3 | 0.5 | 69.0* | 47.3
O=C(NCCC1=CCCCC1)C1CCN(S(=O)(=O)c2cccc3cccnc23)CC1 | -0.222 | 1 | 0.7 | -4.5 | 32.3
O=C(O)Cc1ccc(C(=O)c2cccs2)s1 | -0.456 | 1 | 0.9 | 4.4 | 8.4
COc1cc(-c2nnc(COC(=O)c3c4c(nc5ccccc35)CCCC4)o2)cc(OC)c1OC | 0.942 | 0.2 | 0.3 | 79.2* | 68.0*
Cc1noc(C)c1CSc1nnc2cc(C)c3ccccc3n12 | 2.13 | 0.9 | 0.7 | 13.0 | 33.8
Cc1cc2oc3c(c(=O)c2cc1C)C(c1cccc(Br)c1)N(Cc1ccco1)C3=O (stereo unspecified) | -3.47 | 0 | 0 | 95.4* | 98.2*
COc1ccccc1CNC(=O)CCCOc1cc(=O)n(C)c2ccccc12 | 1.27 | 1.3 | 1 | -28.4 | 4.5
O=C(CCC(=O)N1CCN(S(=O)(=O)c2ccc(Cl)cc2)CC1)NC1CCCc2ccccc21 (stereo unspecified) | -5.22* | 0.7 | 0.5 | 28.2 | 46.8
N#Cc1c(NC(=O)c2ccc(Cn3cc(Br)cn3)o2)sc2c1CCCCCC2 | -3.34 | 0.4 | 0.7 | 58.1* | 31.0
COc1ccc(CCNC(=O)Cc2cc(OCc3ccccc3)c(OC)cc2[N+](=O)[O-])cc1OC | 0.346 | 0.5 | 0.7 | 54.9* | 33.4
CC1(C)CC(=O)C=C(Nc2ccc(S(N)(=O)=O)cc2)C1 | -0.269 | 0.7 | 1.1 | 26.5 | -5.7
CCC(=O)Nc1c2c(nn1-c1ccccc1C)CSC2 | -1.55 | nt | nt | nt | nt
SMILES | Cav3 T inh | CYP2C9 activ | CYP2C19 act | CYP2C9 inh | CYP2C19 inh
O=C(NCCN1CCN(c2ccccc2F)CC1)C1CCCN(S(=O)(=O)c2cnc[nH]2)C1 (stereo unspecified) | nt | 0.9 | 1 | 7.3 | -4.8
CCCC1C2C(=O)N(c3ccccc3)C(=O)C2ON1c1ccccc1 (stereo unspecified) | -1.09 | 0.4 | 0.4 | 55.4* | 56.0*
Cc1ccc(Cl)cc1N1CCN(C(=O)COc2ccc(S(=O)(=O)NC(C)C)cc2)CC1 | -2.63 | 0.5 | 0.6 | 48.7 | 37.3
CCCS(=O)(=O)N1CCN(Cc2ccncc2)CC1 | 0.226 | 0.8 | 0.7 | 16.3 | 29.2
O=C(Cn1cc([N+](=O)[O-])cn1)Nc1ccn(Cc2c(F)c(F)c(F)c(F)c2F)n1 | 0.628 | 0.7 | 0.7 | 26.2 | 30.0
c1cc(-c2nnc3n2CCC3)[nH]n1 | -0.135 | 1.1 | 0.9 | -11.9 | 12.7
COc1ccc(CCN2C(=O)C3C4C=CC(C4)C3C2=O)cc1OC (stereo unspecified) | -0.0519 | 1.1 | 0.4 | -6.4 | 57.4*
C[C@H](NC(=O)Nc1ccc2c(c1)OCCO2)C(=O)O | 0.666 | 1 | 1.1 | -3.5 | -11.6
CCN(CC)C(=O)C1CCN(Cc2ccc(Br)cc2)CC1 | 0.176 | 0.9 | 0.8 | 11.8 | 24.8
O=C(O)CCCNS(=O)(=O)c1cccc2nsnc12 | 0.0124 | 1 | 1.1 | 1.0 | -6.3
CCN(CC)C(=O)c1sc(NC(=O)Cc2ccc(OC)cc2)c(C#N)c1C | 0.476 | 0.2 | 0.2 | 77.9* | 77.6*
CN(C)c1nc(C(N)=O)nc(N2CCOCC2)n1 | 1.33 | 1 | 1 | 4.5 | -1.5
CN(C(=O)COc1cc(=O)n(C)c2ccccc12)c1cccc(Cl)c1 | -0.43 | 0.8 | 0.8 | 18.8 | 16.9
CN(c1ccc(C(=O)O)cc1)S(=O)(=O)c1ccccc1 | -0.398 | 0.9 | 0.9 | 9.5 | 7.1
CCc1nnc(NC(=O)CSc2nc(-c3ccc(OC)cc3)ns2)s1 | -0.0514 | 0.3 | 0.7 | 71.6* | 31.4
CNC(=O)C1(C)C=CC2(CCCCC2)N1C(=O)OC (stereo unspecified) | 0.166 | nt | nt | nt | nt
CCCCOc1ccc(C2(C)CC(=O)NC2=O)cc1 (stereo unspecified) | 0.335 | 0.8 | 0.5 | 15.4 | 50.6*
CC(C)N1C(=S)SC(C)(C)C1NO (stereo unspecified) | nt | 1.1 | 0.9 | -6.6 | 13.5
NC(=O)CC(NSc1ccccc1[N+](=O)[O-])C(=O)O (stereo unspecified) | -0.345 | nt | nt | nt | nt
O=C(NCc1ccc(Cl)cc1)C1CCCN(S(=O)(=O)c2cnc[nH]2)C1 (stereo unspecified) | 0.318 | 0 | 0 | 96.4* | 99.4*
CCOC(=O)c1c(C#N)cnn1-c1ccc(C)cc1 | -0.132 | 0.7 | 0.9 | 29.6 | 14.0
CC1=C(C(=O)Nc2ccccc2)C(c2ccncc2)C(C#N)=C(SCC(=O)NC(C)C)N1 (stereo unspecified) | 0.97 | 0.4 | 0.2 | 64.6* | 78.4*
Clc1c(-c2nnc3n2CCC3)sc2ccccc12 | 0.263 | 3* | 0.8 | -201.4 | 15.8
